Our source for the outcome and AC50 values is PubChem BioAssay (EPA / NIEHS).

Structures are written as SMILES. Active and inactive are the calls of the source. How the source made its calls: active means hit-call score of the fitted dose curve at least 0.9, where 1 is the maximum; inactive means score below 0.9.

Read-out in this experiment: Actin alpha 1 (ACTA1), ACTA1 (gene 58)
The experiment in a line: BSK_MyoF_ACTA1: BioMAP Diversity Plus: MyoF Assay for Actin alpha 1 (ACTA1) Biomarker Activity (AID 2284244). As to conditions: primary human lung fibroblasts. The protocol: BSK_MyoF is a cell-based, multiplexed-readout assay that uses lung fibroblasts, […], with measurements taken at 24 hours after chemical dosing in a microplate: 96-well plate.BSK_MyoF_ACTA1 is an assay component measured in the BSK_MyoF assay. It measures a-SMA antibody related to regulation of gene expression using ELISA technology.Data from the assay component BSK_MyoF_ACTA1 was analyzed at the endpoint, BSK_MyoF_ACTA1, in the positive analysis fitting direction relative to DMSO as the negative control and baseline of activity. Using a type of binding reporter, gain or loss-of-signal activity can be used to understand protein changes. To generalize the intended target to other relatable targets, this assay endpoint is annotated to the 'cell adhesion molecules' intended target family, where the subfamily is 'actin'.
The levels of cell surface (or secreted, indicated by the prefix "s") biomarker endpoints were measured by ELISA. Overt cytotoxicity to cells in confluent adherent cultures (all systems other than the BT system) was assessed by measuring total protein levels using sulforhodamine B (SRB) staining in parallel cultures at the time of biomarker measurements, indicated as SRB endpoints. For proliferation assays for adherent cell types, individual cell types are cultured at sub-confluence and relative cell numbers quantified by SRB staining at time points optimized for each system (48 h: 3C and CASM3C systems; 72 h: BT and HDF3CGF systems; 96 h: SAg system). SRB was performed by staining cells with 0.1% SRB after fixation with 10% TCA and reading wells at 560 nm.Viability and proliferation of PBMC (T cells) was quantified by Alamar Blue reduction for the SAg and BT systems. For PBMC viability (referred to as PBMC Cytotoxicity within the assay endpoint names), cells were plated (75,000/well in a 96-well plate) and then chemical samples added for 1 h before addition of activators, SEB and TSST-1 (20 ng/mL final concentration each). Cells were incubated for 90 h. Then, Alamar Blue (20 uL/well) (Invitrogen, Cat DAL1100) was added for 6 h, and the plates were read with a fluorescence microplate reader at 546/580 nm (excitation/emission). For PBMC proliferation, cells were plated and activated as above but incubated for only 16 h prior to addition of Alamar Blue. Plates were read after 6 h.
Take `CC(c1cc(C(C)(C)C)cc(C(C)(C)C)c1O)c1cc(C(C)(C)C)cc(C(C)(C)C)c1O`: the outcome was inactive.
Still for that read-out and setting: the result for `CCOC(=O)/C=C\C(=O)OCC` reads “inactive”.
In the case of `C=CC(=O)OCCCCCCOC(=O)C=C`, the AC50 is 20 µM (active).
`C=CC(=O)NCOCCCC`: the outcome was inactive.
Take `C=CC(=O)NC(C)(C)C`: the outcome was inactive.
The same measure, in the same setting: the result for `CCN1CN(CC)CN(CC)C1` reads “inactive”.
Regarding `CCC1(C)C(=O)N(Cl)C(=O)N1Cl` (stereo not given), the result was inactive.
Same read-out and setting: next, `CCc1cccc(C)c1N(C(=O)CS(=O)(=O)O)C(C)COC` (stereo not given): “inactive”.
Take `CCCCCCCCCCCC(C)=O`: the outcome was inactive.
Same read-out and setting: the result for `CCCCC1C(=O)N(c2ccccc2)N(c2ccccc2)C1=O` reads “inactive”; that for `O=C1CCCCCCCCCCC1`, “inactive”; that for `CC=C(C)C=CC=C(C)C`, “inactive”.
The same measure, in the same setting: the result for `Cc1c(O)cccc1O` reads “inactive”; that for `CC1(C)CC(O)CC(C)(C)N1[O]`, “inactive”.
The same measure, in the same setting: the result for `CCCCCCCO` reads “inactive”; that for `COc1ccc(C(=O)c2ccccc2)c(O)c1`, “inactive”.
With `CC/C=C\CCOC(=O)c1ccccc1O`, the AC50 is 30.7 µM (active).
For the molecule `c1ccc2sc(SSN3CCOCC3)nc2c1`, the AC50 is 25.4 µM (active).
As for `CCCCCCC=O`, the outcome was inactive.
For `CCCCCCOC(=O)CCCCC(=O)OCCCCCC`, the outcome was inactive.
With `C=CC(=O)OCC(C)OCC(C)OCC(C)OC(=O)C=C` (stereo not given), the AC50 is 30.8 µM (active).
Consider `c1ccc2c(c1)[nH]c1ccccc12`, for which the outcome was inactive.
For the molecule `CC1=CC=C(C(C)C)CC1`, the outcome was inactive.
As for `O=C(Oc1ccccc1)c1ccccc1C(=O)Oc1ccccc1`, the AC50 was 30.2 µM (active).
In the case of `CC(C)c1cccc(C(C)C)c1N`, the outcome was inactive.
On to `O=C(Cl)c1c(Cl)c(Cl)c(C(=O)Cl)c(Cl)c1Cl`, for which the outcome was inactive.
In the case of `CC(C)[N+](C)(CCOC(=O)C1c2ccccc2Oc2ccccc21)C(C)C`, the outcome was inactive.
Regarding `CC/C=C\C/C=C\C/C=C\CCCCCCCC(=O)OC`, the AC50 was 6.98 µM (active).
On to `Oc1ccc(/C=C/c2cc(O)cc(O)c2)cc1`, for which the outcome was inactive.
Same read-out and setting: next, `CCCCCC1=CCCC1=O`: “inactive”; `C=CC(=O)OCCCCCCCC(C)C`: “inactive”; `CC=C(C)C(C)=O`: “inactive”.
On the same count and under the same terms, the result for `O=C1CCCCCCCCCCCN1` reads “inactive”; that for `CCNc1nc(NC(C)(C)C)nc(OC)n1`, “inactive”.
On the same count and under the same terms, next, `CCOC(=O)C1=NOC(c2ccccc2)(c2ccccc2)C1`: “inactive”; `C=CCCCCCCCCC=O`: “inactive”.
Take `Oc1c(Cl)cc(Cl)c(Cl)c1Cl`: the AC50 was 29.7 µM (active).
Turning to `Nc1cccc(N)n1`, the outcome was inactive.
Turning to `Fc1ccc(Br)cc1`, the result was inactive.
With `C=C(C)C(=O)OCCCCCCCCCCCC`, the outcome was inactive.
